Records with an inconclusive call do not appear. Activity calls are given as the source filed them. Unless noted, calls follow the shape of the dose curve; as a rule, active = well fitted curve in the direction sought with a large enough effect; inconclusive = small, poorly fitted or top-dose-only effect, or another doubt; inactive = no such curve, though single readings can be large; an effect the other way counts as inactive or inconclusive.
Columns and labels:
[1] = KB-3-1 Cancer Cell Toxicity qHTS against the NCATS CANVASS Library (AID 1347366); also: nearly all actives have a fitted effect of over 75% in size; also: potency is read from the fitted curve at half-maximal effect
Method in brief: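 CellTiter-Glo luminescence measured viability after 72 h at 37C. KB-3-1 cells were seeded at 500 per well in DMEM/10% FBS.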

[2] = qHTS for Hypoxia signaling pathway (HIF-1) antagonists against the NCATS CANVASS Library (AID 1347374); also: nearly all actives have a fitted effect of over 60% in size; also: potency is read from the fitted curve at half-maximal effect
Method in brief: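 HRE-bla ME-180 cells in medium with 0.5% dialyzed FBS received compounds (11-point series) plus CoCl2 (60 uM addition stock) for 17 hrs at 37C. Beta-lactamase activity read with CCF4 (405 nm ex, 460/530 nm em); CellTiter-Glo viability measured in same wells.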

[3] = qHTS for Inflammasome Signaling Inhibitors: IL-1-beta AlphaLISA screen against the NCATS CANVASS Library (AID 1347379);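 also: human THP-1 cells primed with LPS then triggered with ATP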
Method in brief: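 THP-1 cells pretreated 1 hr with compound (up to 57.5 uM final), then stimulated with LPS (250 ng/mL final) and ATP (1.25 mM final). Secreted IL-1B measured by AlphaLISA after 16 hr; glyburide as positive control.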

[4] = qHTS assay for small molecule disruptors of mitochondrial membrane potential screened against the NCATS CANVASS Library (AID 1347389); also: nearly all actives have a fitted effect of over 60% in size; also: potency is read from the fitted curve at half-maximal effect
Method in brief: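 HepG2, 2,000 cells/well, attached overnight; compound 1 hr, 37C, 5% CO2; Mito-MPS dye 30 min, 37C; fluorescence 535 nm (monomer) and 590 nm (aggregate); decreased 590/535 ratio = depolarization.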

[5] = HEK-293 Cancer Cell Toxicity qHTS against the NCATS CANVASS Library (AID 1347355); also: nearly all actives have a fitted effect of over 65% in size; also: potency is read from the fitted curve at half-maximal effect
Method in brief: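 Luminescent ATP read-out (CellTiter-Glo, 15min at room temperature) measures survival after cells face an 11-point compound series for 72 hours at 37 degrees C/5% CO2.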

[6] = system: NAD(P)H diaphorase (Clostridium kluyveri); experiment: Diaphorse counterscreen qHTS: Assay Interference Panel against the NCATS CANVASS Library (AID 1347362); also: potency is read from the fitted curve at half-maximal effect
Method in brief: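 Clostridium kluyveri diaphorase in PBS + 0.01% Tween-20 preincubated 15 min with compounds. Resazurin and NADH then added for 5 min at room temperature in the dark; resorufin fluorescence read (ex 525, em 598).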

[7] = KB-8-5-11 Cancer Cell Toxicity qHTS against the NCATS CANVASS Library (AID 1347364); also: nearly all actives have a fitted effect of over 75% in size; also: potency is read from the fitted curve at half-maximal effect
Method in brief: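 Plate 500 KB-8-5-11 cells per well in DMEM + 10% FBS, add compounds by pin transfer, incubate 72 hr at 37C. Add CellTiter-Glo, wait 10 minutes at room temperature, read luminescence.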

[8] = molecular target: Nuclear receptor subfamily 1 group I member 3 (Homo sapiens) (UniProt Q14994); experiment: qHTS for Constitutive Androstane Receptor (CAR) Antagonist screened against the NCATS CANVASS Library (AID 1347372); also: potency is read from the fitted curve at half-maximal effect
Nuclear receptor subfamily 1 group I member 3 (Homo sapiens), sequence (Q14994 whole entry, looked up): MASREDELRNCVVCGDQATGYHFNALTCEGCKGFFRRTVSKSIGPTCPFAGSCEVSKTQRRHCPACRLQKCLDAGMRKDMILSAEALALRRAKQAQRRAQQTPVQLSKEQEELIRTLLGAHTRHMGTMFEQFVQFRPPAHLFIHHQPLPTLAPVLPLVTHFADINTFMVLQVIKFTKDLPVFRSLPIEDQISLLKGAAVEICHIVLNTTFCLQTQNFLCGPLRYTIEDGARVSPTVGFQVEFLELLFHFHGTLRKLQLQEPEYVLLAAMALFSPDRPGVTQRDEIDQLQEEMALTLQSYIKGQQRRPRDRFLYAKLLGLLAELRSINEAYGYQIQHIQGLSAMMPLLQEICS
Method in brief: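 HepG2 cells stably carrying hCAR and CYP2B6-2.2kb luciferase reporter, 2500 cells/well, compound with 50 nM CITCO agonist for 24hr at 37C. ONE-Glo luminescence measured CAR activity; CellTiter-Fluor read viability.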

[9] = qHTS for Hypoxia signaling pathway (HIF-1) agonists against the NCATS CANVASS Library (AID 1347375)
Method in brief: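 ME-180 HRE-bla reporter cells; 2,000/well, 0.5% dialyzed FBS; cpd added after 5 h, 17 h 37C/5% CO2; CCF4-AM 2 h RT; FRET 460/530 nm; CellTiter-Glo viability same wells, 30 min.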

[10] = qHTS for inhibitors of Wild type Zika virus screened against the NCATS CANVASS Library (AID 1347396); also: potency is read from the fitted curve at half-maximal effect
Method in brief: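 Vero 766 (African green monkey) cells, 1000 per well, attached overnight, then compounds were added in an 11-point series before wild-type Zika virus infection. After 72 h at 37C, cell viability was read as CellTiter Glo luminescence.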

[11] = Viability qHTS for inhibitors of the SERCaMP assay screened against the NCATS CANVASS Library (AID 1347400); also: nearly all actives have a fitted effect of over 70% in size; also: potency is read from the fitted curve at half-maximal effect
Method in brief: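 SH-SY5Y SERCaMP MJH297 cells, 1000/well; 4 h settle, 37C/5% CO2; pin-transferred cpds; 48 h; CellTiter-Glo lum. Pos ctrl bortezomib 0.0001 - 4.6 uM.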

[12] = qHTS for inhibitors of Rabies Virus screened against the NCATS CANVASS Library (AID 1347402; calls by dose curve; also: series mostly up to about 46 µM)

Measured: Potency

C=C(C)[C@H]1C(=O)c2c3c(cc4c5c(n1c24)[C@@]1(C)[C@@H](CC[C@H]2[C@](C)(/C=C/C=C(\C)C(=O)O)[C@@H](O)CC[C@@]21C)C5)C1=CC(C)(C)OC(C)(C)[C@H]1[C@@H]3O
active: [1] 16600 nM | [2] 6660 nM | [4] 16600 nM
inactive: [3]

CCCC[C@@H]1CC[C@H]2CCCC(CCCO)N12 (some centres not stated)
inactive: all assays above

C=CC(C)(C)[C@@]12C[C@H]3C(=O)N/C(=C\c4cnc[nH]4)C(=O)N3[C@@H]1Nc1ccccc12
inactive: all assays above

C[C@]12CCC3[C@@H](CC[C@@H]4C[C@@H](O)CC[C@]34CO)[C@@]1(O)CC[C@@H]2C1=CC(=O)OC1 (some centres not stated)
active: [5] 1870 nM | [7] 935 nM | [1] 1320 nM | [8] 4170 nM | [2] 941 nM | [3] 1930 nM | [11] 1910 nM
inactive: [6] | [9] | [10]

C/C=C1/CN2CC[C@]34C(=C(C(=O)OC)[C@H]1C[C@H]23)Nc1ccccc14
not listed: [3] | [7] | [8] | [11]
inactive: all other assays above

C/C=C(\C)C(=O)O[C@@H]1[C@@H](O)[C@@H]2O[C@H]3[C@H](O[C@@H](CCCCC)CCCCCCC(=O)CCC(=O)OC[C@@H](O2)[C@H]1OC(=O)/C=C/c1ccccc1)O[C@H](C)[C@H](OC(C)=O)[C@@H]3O
inactive: [6] | [9] | [10]
active: [5] 118 nM | [7] 1480 nM | [1] 118 nM | [8] 52.4 nM | [4] 16600 nM

CCC(=O)N[C@@H](C[C@H](C)C(Cl)(Cl)Cl)C(=O)N1C(=O)C=C(OC)[C@@H]1C[C@H](C)C(Cl)Cl
not listed: [4] | [7] | [8] | [12]
inactive: all other assays above

COC1C(O)C(C)OC(OC2C(Oc3cccc4c(O)c5c(=O)oc6ccc(C)c7c(=O)oc(c34)c5c67)OC(C)C(O)C2O)C1O (configuration not stated)
active: [5] 14800 nM | [8] 11700 nM | [3] 27300 nM | [11] 34000 nM
inactive: [10] | [12]

C=CC(C)(C)[C@@]12C[C@H]3C(=O)N/C(=C/c4cnc[nH]4)C(=O)N3[C@@H]1Nc1ccccc12
active: [8] 20900 nM
not listed: [5]
inactive: all other assays above

C/C=C1/CN2C3CC1C1=CCC(=O)N4c5ccccc5[C@@]3(C[C@@H]2C2=C[C@H]3C5CC6N(CC[C@@]67c6ccccc6N(C2=O)[C@@H]37)C/C5=C/C)[C@H]14 (some centres not stated)
inactive: [6] | [9] | [4]
active: [5] 7430 nM | [7] 16600 nM | [3] 21700 nM | [11] 42800 nM

C[N+](C)(C)CCc1c[nH]c2ccccc12
inactive: all assays above

COC1=C(C2=C(OC)C(=O)c3cc4c(c(O)c3C2=O)C(=O)O[C@H](C)C4)C(=O)c2c(cc3c(c2O)C(=O)O[C@H](C)C3)C1=O
active: [6] 1450 nM
not listed: [2] | [3] | [4]
inactive: all other assays above

CC[C@@H](c1cc(OC)c(OC)cc1OC)[C@H](C)[C@@H](/C(C)=C/c1cc(OC)c(OC)cc1OC)c1cc(OC)c(OC)cc1OC
inactive: [12]

C1=C2CCCN[C@H]2C2CC1[C@H]1CCCCN1C2 (some centres not stated)
not listed: [11]
inactive: all other assays above

CC[C@H]1CN2CCc3c([nH]c4cccc(OC)c34)[C@@H]2C[C@@H]1/C(=C\OC)C(=O)OC
active: [5] 23500 nM
not listed: [4] | [12]
inactive: all other assays above

CC(C)CC1C(=O)O[C@H](C(C)C)C(=O)N(C)C(CC(C)C)C(=O)O[C@@H](C(C)C)C(=O)N(C)C(CC(C)C)C(=O)O[C@H](C(C)C)C(=O)N(C)C(CC(C)C)C(=O)O[C@@H](C(C)C)C(=O)N1C (some centres not stated)
inactive: [9] | [3] | [12]
active: [5] 2350 nM | [7] 9350 nM | [1] 9350 nM | [8] 20900 nM | [4] 7410 nM | [10] 14700 nM | [11] 42800 nM

CC[C@@H]1CN2CCC3(Nc4cccc(OC)c4C3=O)[C@@H]2C[C@@H]1/C(=C\OC)C(=O)OC (some centres not stated)
not listed: [8]
inactive: all other assays above

CC[C@@H]1CN2CCc3c([nH]c4cccc(OC)c34)[C@@H]2C[C@@H]1/C(=C\OC)C(=O)OC
active: [5] 18700 nM | [4] 4670 nM
not listed: [1] | [3] | [7]
inactive: all other assays above

CCCC[C@@H](C)/C=C1/CN2CCC[C@H]2[C@@](C)(O)[C@@H]1O
inactive: all assays above

CO[C@H]1C[C@H](O[C@H]2[C@@H](O)C[C@H](O[C@H]3CC[C@]4(C=O)[C@H]5CC[C@]6(C)C(C7=CC(=O)OC7)CC[C@]6(O)[C@@H]5CC[C@]4(O)C3)O[C@@H]2C)O[C@H](C)[C@H]1O[C@H]1C[C@@H](OC)[C@@H](O[C@@H]2O[C@H](CO)[C@@H](O)[C@H](O)[C@H]2O)[C@@H](C)O1 (some centres not stated)
inactive: [6] | [9] | [4] | [10]
active: [5] 118 nM | [7] 166 nM | [1] 187 nM | [8] 417 nM | [2] 118 nM | [3] 1530 nM | [11] 135 nM

C/C(=C\[C@H](C)C(=O)C[C@H](O)CC1CC(=O)NC(=O)C1)[C@@H]1OC(=O)/C=C/CC/C=C/C=C/[C@@H]1C
active: [5] 148 nM | [7] 2350 nM | [1] 1480 nM | [8] 741 nM | [2] 37.5 nM | [3] 2430 nM | [11] 538 nM
inactive: [9] | [4] | [10]

C/C=C1/CN2CC[C@@]34c5ccccc5N(C)[C@@H]3[C@@H]2C[C@@H]1[C@H]4C(=O)OC
inactive: all assays above

CCCc1c2c([nH]c(=O)c1C)C(=O)c1[nH]c(=O)c(C)c(CCC)c1C2=O
inactive: [12]

CO[C@H]([C@@H](C)[C@H]1O[C@]1(C)C[C@H](C)/C=C/C=C(\C)[C@H]1O[C@@H](CC(=O)O)CC[C@@H]1C)[C@@H](C)O
active: [5] 20.9 nM | [7] 26.4 nM | [1] 26.4 nM | [3] 38.5 nM | [11] 48 nM
not listed: [2] | [10]
inactive: all other assays above

CO[C@@H](/C=C/CC/C=C/C(=O)O)[C@@H](O)[C@H](C)/C=C(\C)[C@H](O)[C@H](C)C(=O)CCCC1CC(=O)NC(=O)C1
inactive: all assays above
